Sampled rows, rich in hits. Any-hit rate of the full collection: about 21%.
Pf growth 48h – inhibits P. falciparum growth in the first generation, 48 h; P. falciparum luciferase growth in erythrocytes, 48 h; Potency, µM (titrated, usually from 28.7 µM), for the others: at the highest dose activity change, negative = inhibition, usual class: inhibitors; hit rate 5.9% among 310,000; AID 504832; note: potency is the fitted concentration of half-maximal effect; % is set by controls: 0 for no effect and ±100 for the full control effect
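Luminescence readout; reporter = integrated firefly luciferase in P. falciparum. RBC culture at 2% hematocrit, 0.1% parasitemia final, 37 C/5% CO2; decreased signal taken as growth inhibition.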
HCV inh – inhibitors of hepatitis C virus infection | Huh7.5.1 HCVcc-Cre infection, luciferase reporter, 44 h | Potency, µM (titrated, usually from 41.8 µM), for inactives: at the top dose activity change, negative = inhibition, hits mostly inhibitors | hit rate 3.4% among 340,000; note: potency is the fitted concentration of half-maximal effect; % is set by controls: 0 for no effect and ±100 for the full control effect
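Antiviral activity was scored by luciferase reporter output from cells infected with HCVcc-Cre (~0.5 moi) in presence of compound, 44 h infection period, cells seeded 1,000/well 4 h prior.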
Pf growth 96h – inhibits malaria parasite growth, 96 h. P. falciparum luciferase reporter growth, 96 h. Potency, µM (series often up to 28.7 µM), for inactives: top-dose activity change, negative = inhibition, usual class: inhibitors. hit rate 6.9% among 320,000; note: potency is the fitted concentration of half-maximal effect; % is set by controls: 0 for no effect and ±100 for the full control effect
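Cell-based qHTS: luciferase-tagged P. falciparum in erythrocytes (2% hematocrit, 0.05% parasitemia final) incubated with compounds for 96 hours, 37 C, 5% CO2; luciferase detection reagent then added and luminescence measured.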
Cycloheximide cs – counter-screen for Shiga toxin inhibitors: cycloheximide protein synthesis inhibition; AID 2314; max response, %; hit rate 12% among 300,000; cell reporter, cycloheximide protein synthesis inhibition counterscreen; in the data active = max response mostly above about 13%, no sharp cut-off; inactive = mostly below about 14%; note: read at 38.3 µM for the half of the compounds with a filed dose; 0% is about no effect
AMA1-RON2 inh – inhibitors of Plasmodium falciparum AMA1-RON2 interaction | hit rate 0.2% among 360,000 | AID 720542 | Potency, µM (top dose mostly 58.2 µM), for the others: at the highest dose activity change, negative = inhibition, usual class: inhibitors | AlphaScreen AMA1-biotinylated RON2 peptide binding;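 note: potency is the fitted concentration of half-maximal effect; 0% = vehicle wells and -100% = peptide control; nearly all actives have a fitted effect of over 45% in size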
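AMA1 (3D7) with his tag at 25 nM final met compounds first, then biotinylated RON2 peptide at 25 nM; detection used donor plus acceptor beads, 10 µg/mL apiece, read by AlphaScreen after 30 min at room temperature.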
Shiga toxin inh – Shiga toxin inhibition | hit rate 9.2% among 290,000 | AID 2315 | Vero cells, Shiga toxin protein synthesis inhibition reporter | inhibition, % at 38.7 µM; in the data active = inhibition mostly above about 28%, no sharp cut-off; inactive = mostly below about 43%; note: 0% is about no effect
An asterisk follows results filed as active; [ ] = another dose, or the depositor's remark. Unless noted, calls come from the whole dose curve; as a rule, active = well fitted curve in the direction sought with a large enough effect; inconclusive = small, poorly fitted or top-dose-only effect, or another doubt; inactive = no such curve, though single readings can be large; an effect the other way counts as inactive or inconclusive.

What do the screens show for `CCCC(=O)N1CCCC1(C)C(=O)Nc1cc(OC)c(OC)c(OC)c1` (stereo not drawn)?
AMA1-RON2 inh: 0%

Results for O=C(CCC1CCCC1)Nc1ccc(Br)cn1 ?
Pf growth 48h: 139%; HCV inh: 10%; Pf growth 96h: 10%; Cycloheximide cs: 18*; AMA1-RON2 inh: -1%; Shiga toxin inh: 89*

How did COc1cc(/C=C2\C[C@H]3[C@@H]4CC=C5C[C@@H](N6CCCC6)CC[C@]5(C)[C@H]4CC[C@]3(C)[C@H]2O)cc(OC)c1OC do in these assays?
HCV inh: 7.1µM*; AMA1-RON2 inh: -15%

What do the screens show for `COC(=O)C1=C(c2ccccc2OCc2ccccc2)C[C@@H]2CC[C@H]1N2C(=O)NCCOc1ccccc1Cl`?
Pf growth 48h: 5.2µM*; HCV inh: inconclusive; Pf growth 96h: inconclusive; AMA1-RON2 inh: -9%

What do the screens show for `C/C(Cl)=C/Cc1c(C)[nH]c2ccc(C)cc2c1=O`?
Pf growth 48h: 0.37µM*; HCV inh: -17%; Pf growth 96h: 12%; Cycloheximide cs: 27*; AMA1-RON2 inh: inconclusive; Shiga toxin inh: 41

What do the screens show for `COc1ccc(F)cc1S(=O)(=O)NCC(=O)NCc1cc(=O)n(C)c(=O)n1C`?
Pf growth 48h: 23%; HCV inh: 15%; Pf growth 96h: 46%; Cycloheximide cs: 6; AMA1-RON2 inh: 13%; Shiga toxin inh: -3

What do the screens show for `OC[C@H](O)[C@H](O)[C@@H](O)[C@@H](O)[C@@H]1SC(c2ccccc2)=NN1c1ccccc1`?
Pf growth 48h: 13µM*; HCV inh: -21%; Pf growth 96h: inconclusive; Cycloheximide cs: 3; AMA1-RON2 inh: 49%; Shiga toxin inh: -8

What do the screens show for `N#Cc1ccccc1OCC(=O)OCC(=O)NC1CCS(=O)(=O)C1` (stereo not drawn)?
Pf growth 48h: -7%; HCV inh: 9%; Pf growth 96h: 5%; AMA1-RON2 inh: 1%

Results for CCOC(=O)c1c(C)[nH]c(C)c1C(=O)CSc1nnc(-c2ccncc2)n1Cc1ccccc1 ?
HCV inh: -26%; Pf growth 96h: 10µM*; Cycloheximide cs: 9; AMA1-RON2 inh: -17%; Shiga toxin inh: -7

Results for O=C(Nc1ccc(NC(=O)c2ccccc2)nc1)c1ccncc1 ?
Pf growth 48h: 68%; HCV inh: -6%; Pf growth 96h: 19%; Cycloheximide cs: 8; AMA1-RON2 inh: 3%; Shiga toxin inh: 43

What do the screens show for `COc1ccc(N2CCN(C(=O)c3ccccc3N(C)S(=O)(=O)c3ccc(C)cc3)CC2)cc1`?
Pf growth 48h: inconclusive; Pf growth 96h: 10µM*; Cycloheximide cs: 0; AMA1-RON2 inh: inconclusive; Shiga toxin inh: -9

Results for Cc1ccc(C(=O)Nc2ccc([N+](=O)[O-])cn2)o1 ?
Pf growth 48h: 110%; HCV inh: 1%; Pf growth 96h: 159%; Cycloheximide cs: 45*; AMA1-RON2 inh: -12%; Shiga toxin inh: 122*

How did C[C@@]12C(=O)N(Cc3ccccc3)CC(=O)N1[C@H]1c3ccccc3OC[C@@H]1[C@@H]2c1ccccc1 do in these assays?
Pf growth 48h: inconclusive; HCV inh: inconclusive; Pf growth 96h: inconclusive; AMA1-RON2 inh: -2%

How did Cc1ccc(/C=N/n2c(C)nc3ccccc3c2=O)s1 do in these assays?
Pf growth 48h: inactive; Pf growth 96h: 210%; Cycloheximide cs: 40*; Shiga toxin inh: 92*

How did COCCN(C(=O)Nc1ccccc1)c1ccccc1 do in these assays?
Pf growth 48h: 11%; HCV inh: -4%; Cycloheximide cs: 5; AMA1-RON2 inh: -8%; Shiga toxin inh: 49

Results for O=C(Nc1nc2ccccc2s1)c1c(F)cccc1Cl ?
Pf growth 48h: 0%; HCV inh: -1%; Pf growth 96h: -22%; Cycloheximide cs: 38*; AMA1-RON2 inh: -1%; Shiga toxin inh: 91*

How did COc1ccccc1OCC#CCSc1ncccn1 do in these assays?
Pf growth 48h: 0%; HCV inh: 7%; Pf growth 96h: -12%; Cycloheximide cs: 24*; AMA1-RON2 inh: -4%; Shiga toxin inh: 54

Results for CCN(CC)CC(O)COC(c1ccccc1)c1ccccc1 (stereo not drawn) ?
Pf growth 48h: inconclusive; HCV inh: -19%; Pf growth 96h: inconclusive; Cycloheximide cs: -2; AMA1-RON2 inh: -1%; Shiga toxin inh: -3

What do the screens show for `COC(=O)[C@]12CCCCC=C1N(CCC1=CCCCC1)C(=O)[C@H](CC(=O)N1CCN(C(=O)C3CC3)CC1)C2`?
AMA1-RON2 inh: -8%

How did CCCSc1ccc([C@@H]2[C@@H]3C(=O)N(CC)C(=O)[C@@H]3[C@]3(C(=O)OC)CCCCN23)cc1OC do in these assays?
HCV inh: -1%; AMA1-RON2 inh: -6%

How did CCOc1ccccc1C(=O)N/N=C/c1coc2ccc(Cl)cc2c1=O do in these assays?
Pf growth 48h: 1%; HCV inh: inconclusive; Pf growth 96h: inconclusive; Cycloheximide cs: -3; AMA1-RON2 inh: 12%; Shiga toxin inh: -12

How did COC(=O)c1ccc(COc2ccccc2/C=C(\C#N)C(=O)NC(C)C)cc1 do in these assays?
Pf growth 48h: 36%; HCV inh: 14%; Pf growth 96h: 62%; Cycloheximide cs: 3; AMA1-RON2 inh: 2%; Shiga toxin inh: 9

How did C[C@@H](CNC1CCCCC1)OC(=O)c1ccccc1 do in these assays?
Pf growth 48h: 2µM*; Pf growth 96h: 2.6µM*

Results for COC(=O)CCCn1cc(CN2CC(N3CCCC3)CS2(=O)=O)nn1 (stereo not drawn) ?
AMA1-RON2 inh: 7%

Results for CCNc1nc(NCC)nc(N/N=C/c2ccc(Br)cc2)n1 ?
Pf growth 48h: inconclusive; HCV inh: 11µM*; Pf growth 96h: inconclusive; Cycloheximide cs: 2; AMA1-RON2 inh: 37%; Shiga toxin inh: -4

What do the screens show for `CN1CCN(C(=O)CSc2nc(-c3cccs3)cc(-c3cccs3)c2C#N)CC1`?
Pf growth 48h: inconclusive; HCV inh: inconclusive; Pf growth 96h: 2.1µM*; Cycloheximide cs: -1; AMA1-RON2 inh: 4%; Shiga toxin inh: -6

Results for COc1ccc(/C=N/Nc2cc(C)nc(N3CCOCC3)n2)cc1OC ?
Pf growth 48h: 21%; HCV inh: -2%; Pf growth 96h: inconclusive; Cycloheximide cs: 10; AMA1-RON2 inh: -18%; Shiga toxin inh: 40

Assay outcomes as filed in PubChem.
